Results on 38 compounds are retold here after PubChem BioAssay (NCI).

About 83,000 compounds went through this panel and 20% of them were active in at least one assay; those are over-represented in the sample as a whole.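 48-hour exposure, single concentration, 96-well plates; percent growth endpoint where 0 means no net growth. Active: below 10.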 Unmarked numbers belong to inactive results. Activity calls are given as the source filed them.

In the first test the test system is MDA-MB-435 melanoma. Kind of test: NCI-60 one-dose screen, 48 h (100 = growth as untreated, 0 = no growth, -100 = all killed). Particulars: 10 µM unless noted.
Turning to `CC(=O)Nc1nc(C(=O)N2N=C(C)/C(=C/c3cccs3)C2=O)cs1`, the growth is 103%.
On the same count and under the same terms, the value for `C=C1C(=O)O[C@H]2[C@H]1CC/C(COC(=O)NCCc1ccc(Br)cc1)=C\CC[C@@]1(C)O[C@@H]21` was 23.9%; that for `CCCCCCCCCCCCNC(=S)N/N=C/c1ccc(Cl)c(Cl)c1` was 98.8%; that for `CCCCCCCCCCCCCCCCC(Br)C(=O)O` (stereo unspecified) was 98.4%.
On the same count and under the same terms, the result for `CCN(Cc1ccc(CN(CC)C(=O)C(Cl)(Cl)Cl)cc1)C(=O)C(Cl)(Cl)Cl` reads 83.7%.
On the same count and under the same terms, the result for `CS(=O)(=O)N(c1cc(-c2ccc3ncnc(Nc4cccc(Cl)c4)c3c2)cnc1Cl)S(C)(=O)=O` reads 15.9%; that for `COc1cc(C(=O)/C=C/c2cc(C(=O)c3cc(OC)c(OC)c(OC)c3)ccc2OC)ccc1N`, 2.47% (active); that for `CCCCCCCCCCC/C=C\C[C@H](O)C/C=C1/C(=O)C=C[C@@H]1C/C=C\CCCC(=O)OC`, -14.5% (active).
As for `O=S(=O)(NCCCNc1cc(-c2cn(-c3ccccc3)nc2-c2cccc(O)c2)ccn1)c1ccc(Cl)cc1`, the growth was 16.4%.
Still for that read-out and setting: the result for `CC(=O)/C=C/c1cc2cc(Cl)ccc2[nH]c1=O` reads 94.2%; that for `CC(=O)Nc1nc(C(=O)N2N=C(C)/C(=C/c3ccccc3)C2=O)cs1`, 106%; that for `COC(=O)CCCCN=Cc1c(O)c(O)c(C(C)C)c2cc(C)c(-c3c(C)cc4c(C(C)C)c(O)c(O)c(C=NCCCCC(=O)OC)c4c3O)c(O)c12`, 25.7%.
Same read-out and setting: the value for `COc1cccc(C2CC(=O)Nc3c2c(C)nn3-c2nc3ccccc3[nH]2)c1OC` (stereo unspecified) was 58.5%; that for `O=c1[nH]c(-c2cn(-c3ccc(Cl)cc3)nn2)nc2ccccc12` was 77.2%; that for `Cc1ccc(OCCn2c(C)nn(-c3ccc(Cl)cc3)c2=O)cc1` was 105%.
On the same count and under the same terms, the value for `O=C(COc1ccccc1)N1N=C(c2ccc(Cl)cc2)CC1c1c[nH]c2ccccc12` (stereo unspecified) was 93.8%; that for `COc1cc(OC)cc(-c2n[nH]nc2-c2ccc3c(c2)OCO3)c1` was -82.8% (active); that for `COC(=O)CC/C(C)=N\Nc1ccc([N+](=O)[O-])cc1` was 31.7%.
Regarding `O=C(O)C(=Cc1c2ccccc2cc2ccccc12)C(=O)O`, the growth is 109%.
Turning to `Clc1ccc(/C=C/c2nc(N3CCOCC3)c3nc(Cl)c(Cl)cc3n2)cc1`, the growth was 98.1%.
Regarding `COc1cc(OC)c(C(=O)/C=C/c2cccc(C#N)c2)c(OC)c1`, the growth is 7.3% (active).
Same read-out and setting: the value for `CCCC(C(=O)OCC)C(C)OC(=O)OCC` (stereo unspecified) was 101%; that for `CCN(CC)CCSc1c2ccc(Cl)cc2nc2ccc(OC)cc12` was 109%.
Still for that read-out and setting: the result for `Cc1nn(-c2ccc(Cl)cc2)c(=O)n1CCOc1ccccc1Cl` reads 107%; that for `COc1ccc(S(=O)(=O)N2CCN(c3cc4c(cc3F)c(=O)c(C(=O)O)cn4C3CC3)CC2)c(OC)c1`, 97.7%; that for `CCOC(=O)C1=C(C)NC(=O)NC1c1ccc(OCC(=O)N/N=C/c2ccc(Cl)cc2)cc1` (stereo unspecified), 90.6%.
On the same count and under the same terms, the result for `CCOC(=O)c1cc(/C(=N\O)c2cc(OC)c(OC)c(OC)c2)n2c(C)cccc12` reads -10.2% (active); that for `C=CCOc1cccc(/C=C/C(=O)c2sc(Nc3cccnc3)nc2C)c1`, 22.5%.
As for `CN1CCN(c2ccc3cc(-c4nc5ccccc5[nH]4)c(=O)oc3c2)CC1`, the growth was 99.5%.
As to `O=C(/C=C/CN1CCOCC1)Nc1cc2c(Nc3cccc(Cl)c3F)ncnc2cc1OCCOC(F)F`, the growth is 97.2%.
The same measure, in the same setting: the value for `O=Nc1c(-c2c(O)[nH]c3ccc([N+](=O)[O-])cc23)[nH]c2ccc(O)cc12` was 9.35% (active); that for `COC(=O)c1ccc(C)cc1` was 101%.
Still for that read-out and setting: the result for `COc1ccc(/C=C/c2nc(N3CCOCC3)c3cc(F)c(F)cc3n2)cc1OC` reads 15.8%; that for `Cc1ccc2c(c1)ncn2-c1ncnc2c1CC(C)c1ccccc1N2C` (stereo unspecified), 11.8%; that for `COc1ccc(S(=O)(=O)NCCNc2nccc(-c3c(-c4ccccc4)nc4sccn34)n2)cc1`, 11.2%.
As for `CCCCC[C@@H]1Cc2cc(O)c(C(=O)O)c3c2[C@H](C[C@@]2(CCCO2)O3)O1`, the growth is 97.2%.
On to `O=C(Nc1ccc(Br)c(Cl)c1)c1cc(F)ccc1O`, for which the growth was -11.3% (active).
Same read-out and setting: the result for `Cc1ccc2nc(-c3c(N)n[nH]c3CCCO)[nH]c(=O)c2c1` reads 110%.

For another test, the system named is SW-620 colon. The description is as above. Particulars: 10 µM unless noted.
Take `CC(=O)Nc1nc(C(=O)N2N=C(C)/C(=C/c3cccs3)C2=O)cs1`: the growth is 110%.
On the same count and under the same terms, the result for `C=C1C(=O)O[C@H]2[C@H]1CC/C(COC(=O)NCCc1ccc(Br)cc1)=C\CC[C@@]1(C)O[C@@H]21` reads -55.6% (active); that for `CCCCCCCCCCCCNC(=S)N/N=C/c1ccc(Cl)c(Cl)c1`, 110%; that for `CCCCCCCCCCCCCCCCC(Br)C(=O)O` (stereo unspecified), 116%.
Same read-out and setting: the result for `CCN(Cc1ccc(CN(CC)C(=O)C(Cl)(Cl)Cl)cc1)C(=O)C(Cl)(Cl)Cl` reads 89%; that for `CS(=O)(=O)N(c1cc(-c2ccc3ncnc(Nc4cccc(Cl)c4)c3c2)cnc1Cl)S(C)(=O)=O`, 20.4%.
The same measure, in the same setting: the value for `COc1cc(C(=O)/C=C/c2cc(C(=O)c3cc(OC)c(OC)c(OC)c3)ccc2OC)ccc1N` was -57.3% (active); that for `CCCCCCCCCCC/C=C\C[C@H](O)C/C=C1/C(=O)C=C[C@@H]1C/C=C\CCCC(=O)OC` was 3.33% (active); that for `O=S(=O)(NCCCNc1cc(-c2cn(-c3ccccc3)nc2-c2cccc(O)c2)ccn1)c1ccc(Cl)cc1` was 15.6%.
`CC(=O)/C=C/c1cc2cc(Cl)ccc2[nH]c1=O`: the growth was 80.4%.
The same measure, in the same setting: the result for `CC(=O)Nc1nc(C(=O)N2N=C(C)/C(=C/c3ccccc3)C2=O)cs1` reads 107%.
Still for that read-out and setting: the result for `COC(=O)CCCCN=Cc1c(O)c(O)c(C(C)C)c2cc(C)c(-c3c(C)cc4c(C(C)C)c(O)c(O)c(C=NCCCCC(=O)OC)c4c3O)c(O)c12` reads 17%.
On the same count and under the same terms, the result for `COc1cccc(C2CC(=O)Nc3c2c(C)nn3-c2nc3ccccc3[nH]2)c1OC` (stereo unspecified) reads 77.1%; that for `O=c1[nH]c(-c2cn(-c3ccc(Cl)cc3)nn2)nc2ccccc12`, 94.4%.
As for `Cc1ccc(OCCn2c(C)nn(-c3ccc(Cl)cc3)c2=O)cc1`, the growth is 106%.
On the same count and under the same terms, the result for `O=C(COc1ccccc1)N1N=C(c2ccc(Cl)cc2)CC1c1c[nH]c2ccccc12` (stereo unspecified) reads 54.5%; that for `COc1cc(OC)cc(-c2n[nH]nc2-c2ccc3c(c2)OCO3)c1`, 30.8%.
On the same count and under the same terms, the result for `COC(=O)CC/C(C)=N\Nc1ccc([N+](=O)[O-])cc1` reads 54.4%; that for `O=C(O)C(=Cc1c2ccccc2cc2ccccc12)C(=O)O`, 105%; that for `Clc1ccc(/C=C/c2nc(N3CCOCC3)c3nc(Cl)c(Cl)cc3n2)cc1`, 114%.
Regarding `COc1cc(OC)c(C(=O)/C=C/c2cccc(C#N)c2)c(OC)c1`, the growth is 6.58% (active).
Same read-out and setting: the value for `CCCC(C(=O)OCC)C(C)OC(=O)OCC` (stereo unspecified) was 113%; that for `CCN(CC)CCSc1c2ccc(Cl)cc2nc2ccc(OC)cc12` was 4.29% (active); that for `Cc1nn(-c2ccc(Cl)cc2)c(=O)n1CCOc1ccccc1Cl` was 103%.
As for `COc1ccc(S(=O)(=O)N2CCN(c3cc4c(cc3F)c(=O)c(C(=O)O)cn4C3CC3)CC2)c(OC)c1`, the growth was 105%.
Same read-out and setting: the result for `CCOC(=O)C1=C(C)NC(=O)NC1c1ccc(OCC(=O)N/N=C/c2ccc(Cl)cc2)cc1` (stereo unspecified) reads 94.2%; that for `CCOC(=O)c1cc(/C(=N\O)c2cc(OC)c(OC)c(OC)c2)n2c(C)cccc12`, 23.3%; that for `C=CCOc1cccc(/C=C/C(=O)c2sc(Nc3cccnc3)nc2C)c1`, 15.5%.
Same read-out and setting: the value for `CN1CCN(c2ccc3cc(-c4nc5ccccc5[nH]4)c(=O)oc3c2)CC1` was 107%; that for `O=C(/C=C/CN1CCOCC1)Nc1cc2c(Nc3cccc(Cl)c3F)ncnc2cc1OCCOC(F)F` was 90.7%; that for `O=Nc1c(-c2c(O)[nH]c3ccc([N+](=O)[O-])cc23)[nH]c2ccc(O)cc12` was 3.18% (active).
Still for that read-out and setting: the value for `COC(=O)c1ccc(C)cc1` was 101%.
Turning to `COc1ccc(/C=C/c2nc(N3CCOCC3)c3cc(F)c(F)cc3n2)cc1OC`, the growth was 55.5%.
On the same count and under the same terms, the result for `Cc1ccc2c(c1)ncn2-c1ncnc2c1CC(C)c1ccccc1N2C` (stereo unspecified) reads 22.9%; that for `COc1ccc(S(=O)(=O)NCCNc2nccc(-c3c(-c4ccccc4)nc4sccn34)n2)cc1`, 36.5%.
For `CCCCC[C@@H]1Cc2cc(O)c(C(=O)O)c3c2[C@H](C[C@@]2(CCCO2)O3)O1`, the growth was 111%.
On the same count and under the same terms, the value for `O=C(Nc1ccc(Br)c(Cl)c1)c1cc(F)ccc1O` was 7.76% (active); that for `Cc1ccc2nc(-c3c(N)n[nH]c3CCCO)[nH]c(=O)c2c1` was 101%.
